Compound activity (PubChem)
ASK1 primary – human ASK1 kinase inhibition, primary screen; 22,000 tested, 0.99% active; AlphaScreen MKK6 phosphorylation by ASK1, luminescence; Q99683; inhibition, % at 7.44 µM; in the data active = inhibition above about 35%
ULK1 inh – inhibitors of human ULK1 kinase. AID 1259251. AlphaScreen Atg13 phosphorylation by ULK1, luminescence. 30,000 tested, 1.9% active. inhibition, % at 5.96 µM; in the data active = inhibition above about 43%
TruHits interf – counter-screen for ASK1 inhibitors: AlphaScreen optical interference; shares compounds with ASK1 primary; AlphaScreen TruHits beads, signal interference counterscreen; IC50, µM; 220 tested, 20% active;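 active = IC50 of 10 µM or lower in the counterscreen; inactive = IC50 above 10 µM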;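 note: loss of AlphaScreen light from TruHits beads alone with no ASK1 enzyme present; potency of signal reduction so a low IC50 flags an assay artifact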
A number is an active result. Sampled rows, rich in hits. Any-hit rate of the full collection: about 2.5%.

Results for CN(C)c1cccc(Nc2nc(NC3CCN(Cc4ccccc4)CC3)c3ncn(-c4ccccc4)c3n2)c1 ?
ASK1 primary: inactive; ULK1 inh: inactive

What do the screens show for `COc1cc(Nc2ccnc(Nc3cccc(N(C)C)c3)n2)cc(OC)c1OC`?
ASK1 primary: 39; ULK1 inh: inactive; TruHits interf: 6.9

How did O=C1CCCN1CCCNc1ccnc(NCCCN2CCCC2=O)n1 do in these assays?
ASK1 primary: inactive; ULK1 inh: inactive

What do the screens show for `c1ccc(CN2CCC(Nc3ncnc4nc(N5CCc6ccccc6C5)[nH]c34)CC2)cc1`?
ASK1 primary: inactive; ULK1 inh: inactive

How did c1ccc(CCn2ncc(-c3ccnc(Nc4ccc(N5CCOCC5)cc4)c3)c2Nc2ccccc2)cc1 do in these assays?
ASK1 primary: 41; ULK1 inh: inactive; TruHits interf: inactive

Results for CN(C)c1cccc(Nc2nc(NCCc3ccc(O)cc3)c3ncn(-c4ccccc4)c3n2)c1 ?
ASK1 primary: 36.8; ULK1 inh: inactive; TruHits interf: inactive

How did Cc1cc(Nc2ccccc2)nc(Nc2ccc(N3CCOCC3)cc2)n1 do in these assays?
ASK1 primary: inactive; ULK1 inh: inactive

How did O=C1CCCN1CCCNc1nc(Nc2ccc(-n3ccnc3)cc2)nc2c1ncn2-c1ccsc1 do in these assays?
ASK1 primary: 47; ULK1 inh: inactive; TruHits interf: inactive

How did Cc1nn(C)c(C)c1-c1nc(NCc2cccnc2)c2ncn(CCN3CCCC3=O)c2n1 do in these assays?
ASK1 primary: inactive; ULK1 inh: inactive

Results for CCN(CC)C(=O)C1CCCN(c2nc(Nc3ccc(N4CCOCC4)cc3)c3ncn(Cc4ccc(C(F)(F)F)cc4)c3n2)C1 (configuration not stated) ?
ASK1 primary: 56; ULK1 inh: inactive; TruHits interf: inactive

How did Cc1n[nH]c(C)c1-c1cc(F)cc(-c2ccnc(Nc3ccc(-n4cnc(N5CCOCC5)n4)cc3)n2)c1 do in these assays?
ASK1 primary: 48; ULK1 inh: inactive; TruHits interf: inactive

How did Cc1cc(NCc2ccccc2)nc(Nc2cccc(N(C)C)c2)n1 do in these assays?
ASK1 primary: inactive; ULK1 inh: inactive

How did CN(C)c1cccc(Nc2nc(NCCc3ccc(O)cc3)c3ncn(C4CCCCC4)c3n2)c1 do in these assays?
ASK1 primary: 37.7; ULK1 inh: inactive; TruHits interf: inactive

What do the screens show for `CC(C)n1cnc2c(NCc3cccc(C(F)(F)F)c3)nc(Nc3ccccc3)nc21`?
ASK1 primary: inactive; ULK1 inh: inactive

How did c1cc(-c2cncc(N3CCOCC3)c2)nc(Nc2ccc3c(c2)OCCO3)n1 do in these assays?
ASK1 primary: inactive; ULK1 inh: inactive

How did COc1ccc(CCNc2nc(Nc3cccc(N(C)C)c3)nc3c2ncn3Cc2ccc(C(F)(F)F)cc2)cc1 do in these assays?
ASK1 primary: inactive; ULK1 inh: inactive

Results for O=C1CCCN1CCn1cnc2c(Nc3ccccc3)nc(NCCN3CCOCC3)nc21 ?
ASK1 primary: inactive; ULK1 inh: inactive

Results for CCOC(=O)c1cnc2c(Cl)cccc2c1N ?
ULK1 inh: inactive

Results for Cc1nc(C)n(-c2ccc(Nc3nccc(-c4cc(F)cc(-c5cn[nH]c5C)c4)n3)cc2)n1 ?
ASK1 primary: 35.6; ULK1 inh: inactive; TruHits interf: inactive

How did Cn1c(Nc2ccc(N3CCC(C(=O)NCc4cccnc4)CC3)nn2)nc2ccccc21 do in these assays?
ASK1 primary: inactive; ULK1 inh: inactive

What do the screens show for `O=C(NC1CC1)C1CCN(c2ccc(Nc3cnccn3)nn2)CC1`?
ASK1 primary: inactive; ULK1 inh: inactive

What do the screens show for `O=C(NCc1cccc(C(F)(F)F)c1)c1cnc(Br)s1`?
ASK1 primary: inactive; ULK1 inh: inactive

Results for OCc1ccccc1Nc1ccnc(Nc2ccc(N3CCOCC3)cc2)c1 ?
ASK1 primary: inactive; ULK1 inh: inactive

Results for CN1CCN(c2ncn(-c3ccc(Nc4nccc(-c5cc(C#N)cc(N6CCC(O)CC6)c5)n4)cc3)n2)CC1 ?
ASK1 primary: 41; ULK1 inh: inactive; TruHits interf: inactive

What do the screens show for `COc1cccc(CN(C)C(=O)c2c[nH]c3cc(-c4cn[nH]c4)ccc23)c1`?
ASK1 primary: inactive; ULK1 inh: inactive

How did COc1cc(NC(=O)c2cccc(-n3cc(NC(=O)Nc4ccccc4)cn3)c2)cc(OC)c1OC do in these assays?
ASK1 primary: inactive; ULK1 inh: inactive

What do the screens show for `COc1cc(Nc2nc(-c3ccc(C(N)=O)cc3)nc3c2ncn3C2CCCCC2)cc(OC)c1OC`?
ASK1 primary: 40; ULK1 inh: inactive; TruHits interf: inactive

How did Cc1cnc(Nc2cccc(N(C)C)c2)nc1NCCO do in these assays?
ASK1 primary: inactive; ULK1 inh: inactive

How did COc1ccc(CCNC(=O)c2ccnc(Nc3cccc(N(C)C)c3)c2)cc1 do in these assays?
ASK1 primary: 41; ULK1 inh: inactive; TruHits interf: inactive

What do the screens show for `FC(F)(F)c1ccc(Cn2cnc3c(Nc4ccc5c(c4)OCO5)nc(NC4CCN(Cc5ccccc5)CC4)nc32)cc1`?
ASK1 primary: 46.1; ULK1 inh: inactive; TruHits interf: inactive

Results for FC(F)(F)c1ccc(Cn2cnc3c(Nc4ccc5c(c4)OCO5)nc(Nc4ccc(C(F)(F)F)cc4)nc32)cc1 ?
ASK1 primary: inactive; ULK1 inh: inactive

How did COc1cc(NC(=O)c2cccc(-n3cc(NC(=O)Nc4ccc(-c5ccccc5)cc4)cn3)c2)cc(OC)c1OC do in these assays?
ASK1 primary: 49; ULK1 inh: inactive; TruHits interf: inactive

How did Cc1ncn(-c2ccc(Nc3ncc4cccc(-c5cncc6ccccc56)c4n3)cc2)n1 do in these assays?
ASK1 primary: inactive; ULK1 inh: inactive

What do the screens show for `Cc1c(NC(=O)/C(C#N)=C/c2ccco2)c(=O)n(-c2ccccc2)n1C`?
ULK1 inh: inactive

Results for CCCn1cc(NC(=O)C2CC(c3ccccc3N)=NO2)cn1 (configuration not stated) ?
ASK1 primary: inactive; ULK1 inh: inactive

Results for COc1ccc(-c2cccc(C(=O)Nc3ccccc3)c2)cc1 ?
ASK1 primary: inactive; ULK1 inh: inactive

What do the screens show for `NS(=O)(=O)c1ccc(Nc2nccc(NC3CCN(C(=O)c4ccccc4Oc4ccccc4)CC3)n2)cc1`?
ASK1 primary: inactive; ULK1 inh: inactive

Results for COc1cccc(CN(CCN(C)C)C(=O)Nc2ccc(-c3cn[nH]c3)cn2)c1 ?
ASK1 primary: inactive; ULK1 inh: inactive

How did Cc1nc(C)n(-c2ccc(Nc3nccc(-c4cc(F)cc(-c5ncco5)c4)n3)cc2)n1 do in these assays?
ASK1 primary: 37.7; ULK1 inh: inactive; TruHits interf: inactive

What do the screens show for `Cc1ncc(COP(=O)(O)O)c(C=O)c1O`?
ULK1 inh: inactive

Results for O=C(NCCN1CCOCC1)c1cccc(-n2ncc3ccc(-c4cccnc4)cc32)c1 ?
ASK1 primary: inactive; ULK1 inh: inactive

Results for O=C(NCCCN1CCCC1=O)c1cccc(Nc2nccc3ccccc23)n1 ?
ASK1 primary: inactive; ULK1 inh: inactive

What do the screens show for `Cc1ccccc1OCc1nc2ccc(-c3cn[nH]c3)cc2c(=O)[nH]1`?
ASK1 primary: inactive; ULK1 inh: inactive

What do the screens show for `c1ccc(OCCNc2nc(N3CCN(Cc4ccc5c(c4)OCO5)CC3)nc3c2ncn3C2CCCCC2)cc1`?
ASK1 primary: 39; ULK1 inh: inactive; TruHits interf: inactive

What do the screens show for `O=C(NCCCN1CCCC1=O)c1cc(Nc2ccc(N3CCOCC3)cc2)nc2ccccc12`?
ASK1 primary: inactive; ULK1 inh: inactive
